High-throughput results deposited in PubChem BioAssay by National Center for Advancing Translational Sciences (NCATS).
Compounds with a hit are over-represented: about 6.8% of the library has one in this group of screens.
PINK1 expr mod – modulators of PINK1 expression | Potency, µM (top dose mostly 76.6 µM), for the others: at the highest dose activation (PINK1 increase), actives largely listed as activators | actives 0.2% (n = 410,000) | PINK1 immunofluorescence, high-content cytometry, 24 h | AID 624263; active = well fitted activation curve with a large enough effect; inconclusive = small, poorly fitted or top-dose-only effect; cell line not stated here; note: % of control where 0% means no effect; nearly all actives have a fitted effect of over 65% in size
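Readout is PINK1 immunofluorescence, quantified alongside mitochondrial, cell and nuclear markers by laser-scanning microplate cytometry. Cells from a stable line were exposed to compound titrations (5 concentrations) for 24 hours, with CCCP controls.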
SW480 rereplic – inducers of DNA re-replication in SW480 colon cancer cells; AID 624297; actives 1.8% (n = 340,000); SW480 DNA re-replication, Hoechst DNA content imaging, 48 h; Potency, µM (doses to about 46.1 µM), for the others: top-dose re-replication activation, most hits filed as activators; note: % of control where 0% means no effect; nearly all actives have a fitted effect of over 55% in size
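SW480 cells exposed to compounds for 48 hr at 37 C, 5% CO2, then Hoechst-stained 40 min. Nuclear DNA content imaged by fluorescence scanning (405 nm excitation, 500-530 nm emission); re-replication scored as increased high-intensity nuclei.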
KB-3-1 tox – KB-3-1 parental cell cytotoxicity; KB-3-1 viability, CellTiter-Glo ATP luminescence, 72 h; Potency, µM (series often up to 46.1 µM), actives largely listed as cytotoxic; actives 1.4% (n = 400,000); AID 1347075; note: % is set by controls: 0 for no effect and ±100 for the full control effect; nearly all actives have a fitted effect of over 60% in size
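72 h, 37 °C compound treatment of KB-3-1 parental cells; CellTiter-Glo added, 10 min, luminescence read. Data corrected against DMSO-only plates and normalized before curve fitting.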
PTAP TSG101 blk – blocks PTAP/TSG101 interaction to inhibit HIV-1 budding | Q99816 | 340,000 tested, under 10 active | AID 493005 | Potency, µM (highest dose often 115 µM), for inactives: at the highest dose activity change, negative = inhibition, actives largely listed as inhibitors | Fluorescence polarization, FITC-PTAP peptide / Tsg101 binding; active = well fitted inhibition curve with a large enough effect in the main read-out, with a control signal flat, not every such curve was filed as active; inconclusive = small, poorly fitted or top-dose-only effect, or effect the other way, or a change in a side signal; inactive = no such curve, though single readings can be large or run the other way; note: % of control where 0% means no effect
Target sequence (Q99816 whole entry, looked up): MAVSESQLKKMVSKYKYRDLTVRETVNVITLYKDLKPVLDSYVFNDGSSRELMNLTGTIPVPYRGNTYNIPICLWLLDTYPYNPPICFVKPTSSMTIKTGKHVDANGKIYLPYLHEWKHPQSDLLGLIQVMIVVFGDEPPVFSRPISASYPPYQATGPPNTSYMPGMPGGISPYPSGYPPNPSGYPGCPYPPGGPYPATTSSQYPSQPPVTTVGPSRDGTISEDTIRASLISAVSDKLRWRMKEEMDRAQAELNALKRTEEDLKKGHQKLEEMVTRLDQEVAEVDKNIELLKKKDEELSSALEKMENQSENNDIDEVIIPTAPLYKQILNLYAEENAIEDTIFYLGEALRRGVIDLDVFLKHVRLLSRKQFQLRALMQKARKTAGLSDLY
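Tsg101 binding domain (10 uM final) was mixed with compound and a FITC-labeled PTAP peptide (50 nM final) in HEPES pH 7.5 buffer with NaCl, Tween 20, EDTA and TCEP; fluorescence polarization was read after 20 min at r.t.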
MCF10A rereplic – induces DNA re-replication in MCF 10a normal breast cells. MCF 10A DNA re-replication, Hoechst nuclear intensity, 48 h. Potency, µM (highest dose often 46.1 µM), inactives show top-dose activity, positive = re-replication, most hits filed as activators. actives 2.9% (n = 350,000). AID 624296; note: % of control where 0% means no effect; nearly all actives have a fitted effect of over 50% in size
KB-V1 MDR tox – KB-V1 MDR subline cytotoxicity | KB-V1 MDR cells viability, CellTiter-Glo, 72 h | actives 3.4% (n = 400,000) | Potency, µM (top dose mostly 46.1 µM), hits mostly cytotoxic; note: % is set by controls: 0 for no effect and ±100 for the full control effect; nearly all actives have a fitted effect of over 60% in size
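Cytotoxicity toward P-gp-expressing KB-V1 cells was determined as loss of CellTiter-Glo luminescence after 72 h at 37 degrees C. Compounds were tested in quantitative HTS format across a concentration range, with curves fitted to normalized data.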
Active calls of the source: *; i = inactive; ? = inconclusive; . = no result shown; [ ] = remark or other dose. Unless noted, calls come from the whole dose curve; as a rule, active = well fitted curve in the direction sought with a large enough effect; inconclusive = small, poorly fitted or top-dose-only effect, or another doubt; inactive = no such curve, though single readings can be large; an effect the other way counts as inactive or inconclusive. Potency is the fitted concentration of half-maximal effect.

SMILES | PINK1 expr mod | SW480 rereplic | KB-3-1 tox | PTAP TSG101 blk | MCF10A rereplic | KB-V1 MDR tox
CN(CCO)C(=O)c1ccc(-c2nn(C)c(=O)c3ccccc23)cc1 | 1% | -6% | i | -3% | 0% | i
Cc1ccc(NC(=S)N2CCN(CCN3C(=O)c4cccc5cccc(c45)C3=O)CC2)cc1 | 5% | -2% | i | 0% | -1% | 15µM*
CCNC(=O)c1c(NC(=O)c2cc(-c3cc(C)cc(C)c3O)n[nH]2)sc2c1CCCC2 | 9% | -4% | i | 1% | 6.5µM* | i
CCN(CC)C(=O)CSCC(=O)Nc1ccccc1 | 2%[38.3 µM] | -4% | i | 0% | 8.2µM* | i
COc1ccc(/C=C/C(=O)Nc2ccc3nc(N4CCC(C)CC4)cc(C)c3c2)cc1OC | 8% | . | . | . | . | .
COC(=O)[C@@]1(Cc2ccccc2)[C@H]2C(=O)N(C)C(=O)[C@H]2[C@H]2CN=C(SCc3ccc(C#N)cc3)N21 | 1% | 3.7µM* | i | -1% | -15% | i
Cc1ccc2c(CN3CCN(C(=O)c4ccc(Br)cc4)CC3)cc(=O)oc2c1 | 2% | . | . | . | . | .
O=[N+]([O-])c1ccccc1N/N=C\c1ccccc1F | 1% | 21µM* | i | -3% | 5% | i
COc1ccc(NS(=O)(=O)c2cc(NC(=O)c3ccc(=O)[nH]n3)ccc2C)cc1 | 6% | 18µM* | ? | -2% | ? | ?
CC(C)N(Cc1ccccc1)C(=O)Cn1ncc2c([nH]c3ccccc32)c1=O | 1% | . | i | . | . | i
Cc1ccc(C(=O)c2cn(Cc3ccc(F)cc3)c3nc(C)ccc3c2=O)cc1 | 0% | . | i | . | . | i
Cc1cccc(NC(=O)CCn2nc(-c3ccccc3)c3ccccc3c2=O)c1 | 1% | . | i | . | . | i
CCn1cc(S(=O)(=O)c2ccc(C)cc2C)c(=O)c2cc(F)c(N3CCCC3)cc21 | -1% | . | i | . | . | i
COc1ccc(CCn2c(=O)c3cccnc3n(CC(=O)Nc3ccc(C)cc3C)c2=O)cc1OC | 2% | . | i | . | . | i
CC(C)Cc1nc2cc(NS(=O)(=O)N(C)C)cc(C(=O)N3CC4(C)CC3CC(C)(C)C4)c2n1C (stereo not given) | 0% | . | . | . | . | .
Cc1ccc(C(=O)/C=C/c2ccc(-c3ccc(C)cc3)o2)cc1 | 17% | 69% | i | 3% | 21µM* | i
COc1ccc(-c2noc(C3CCCN(S(=O)(=O)c4cccc(Cl)c4C)C3)n2)cc1OC (stereo not given) | -3%[38.3 µM] | 4% | i | -8% | ? | 18µM*
Cc1cccc(S(=O)Cc2ccc(C(=O)NC3CCCCCC3)o2)c1 (stereo not given) | 0% | . | . | . | . | .
COc1ccc2c(c1)c(=O)oc1cc(OCC(=O)NC3CC3)ccc12 | 7% | -8% | i | -8% | -2% | i
CCCn1c(SCC(=O)Nc2nnc(C(C)C)s2)nc2c1c(=O)n(C)c(=O)n2C | 3%[38.3 µM] | -11% | 13µM* | 0% | 3% | ?
COCCNC(=O)CSCc1nc(-c2ccc(SC)cc2)oc1C | 1%[38.3 µM] | 1% | ? | -1% | 0% | 9.2µM*
COc1ccc(Cl)cc1NC(=O)C/C(C)=N/NC(=O)c1ccccc1[N+](=O)[O-] | 0% | 10% | i | -5% | -1% | ?
CCc1ccc(S(=O)(=O)c2cn(CC)c3cc(N4CCCCC4)c(F)cc3c2=O)cc1 | 0% | . | i | . | . | i
S=C(Nc1ccccc1Cl)N1CCCCCC1 | 0% | 1% | i | -1% | -17% | i
COc1cc(-c2noc(C3CCCN(C(=O)c4c(F)cccc4F)C3)n2)cc(OC)c1OC (stereo not given) | 1% | 0% | i | -6% | 24% | i
COc1ccc(N2CC(C(=O)N/N=C/c3ccc(C)cc3)CC2=O)cc1 (stereo not given) | 10% | 5.2µM* | 1.8µM* | -4% | 2.3µM* | 1.5µM*
